The source of these data is PubChem BioAssay (NCI).

Molecules are shown by their SMILES. This is part of a sample that, as a whole, favours compounds with a hit. Of some 83,000 tested, about 20% had one in any assay.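 Percent growth is the endpoint: 0 to 100 indicates growth inhibition (40 means 60% inhibition), 0 means no net growth, and negative values indicate cell death.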 A number with no mark means an inactive call. Calls of active or inactive are those of the source.

The assay has as its system SNB-19 CNS. The assay can be described thus: NCI-60 one-dose screen, 48 h (100 = growth as untreated, 0 = no growth, -100 = all killed). The following applies: 10 µM unless noted. How it is done:
Growth inhibition of the SNB-19 human tumor cell line is measured as a screen for anti-cancer activity. Cells are grown in 96 well plates and exposed to the test compound for 48 hours. Compounds are tested at a single concentration, which is 10^-5 M for most compounds. The reported endpoint is percent growth (GI% or GIPRCNT), where numbers from 0 - 100% represent growth inhibition, and numbers from -100% - 0 represent cell death. For example, a value of 40 represents 60% growth inhibition. A value of 0 means no net growth occurred over the course of the experiment. A value of -40 indicates 40% of cells at the beginning of the experiment died by the end of the experiment. A value of -100 means all cells are dead at the end of the experiment.
NCI-60 Human Tumor Cell Lines Screen was performed using the standard one-dose NCI protocol, which is described in more detail at https://dtp.cancer.gov/discovery_development/nci-60/default.htm.
Compounds with GIPRCNT values below 10 were considered active. Activity score was based on GIPRCNT using the following formula: […]
Score is 0 for GIPRCNT values of 100 or above, 50 for GIPRCNT values of 0, and 100 for GIPRCNT values of -100.
With `O=C(Nc1cnc(Nc2ccc(N3CCOCC3)nc2)nc1Oc1ccc(C(F)(F)F)cc1)c1ccncc1`, the growth is 91.1%.
Regarding `C=CCN1C(=O)c2cccc3c(N4CCOCC4)ccc(c23)C1=O`, the growth is 24.9%.
The figure for `COc1ccc(Nc2ncccc2/C=C/C(=O)c2cc(OC)c(OC)c(OC)c2)cc1` is 33.4%.
Turning to `Cc1cccc(N2CCC(=O)NC2=S)c1`, the growth was 99.4%.
As to `CC1=CC(c2ccco2)=C2C(N)=NNC2N1` (stereo not given), the growth is 92.9%.
Consider `COc1ccc(/C=C/C(c2cc(OC)c(OC)c(OC)c2)n2cncn2)cc1` (stereo not given), for which the growth was 49%.
For `COc1cc(C(=O)n2nc(N3CCOCC3)c3cc(-n4cccc4)ccc32)cc(OC)c1OC`, the growth was 75.2%.
For the compound `COc1ccc2c(c1)c(-c1nc(-c3c[nH]c4ncccc34)cs1)cn2CCO`, the growth is 82.4%.
In the case of `CSc1nc(C)c([N+](=O)[O-])c(N)n1`, the growth was 96.9%.
Then `CS(=O)(=O)c1nnc(-c2ccccc2)s1`, with 107%.
Regarding `O=C(Nc1ccc(Cl)cc1)Oc1c(Cl)c(Cl)c(Cl)c(Cl)c1Cl`, the growth is 98.1%.
The figure for `COc1ccc(C2CC(c3cc(OC)c(OC)c(OC)c3)=NO2)cc1OCCCCOc1cc2c(cc1OC)C(=O)N1CCC[C@H]1C=N2` (stereo not given in full) is 16.5%; for `C/C=C(\C)C(=O)N[C@H]1C(O)C[C@]2(C)C3CC[C@@]4(C)C(CC[C@@H]4C(C)N(C)C)C3CCC2C1O` (stereo not given in full) it is 104%; for `OCCNCCNC(Cc1ccc(Cl)cc1)c1ccccc1` (stereo not given) it is 96.9%.
`CC1C=CC(OC(=O)C(C)(O)CCC(O)(C(=O)OC2CC(O)C(C(C)C)CC2(C)O)C(C)C)(C(C)C)CC1` (stereo not given): the growth is -75% [4.63 µM] (active).
Turning to `CCN1CCN(CC(=O)Nc2nc3ccc(NCc4ccc(F)cc4)cc3s2)CC1`, the growth is 99.2%.
For the compound `Cc1nn(-c2ccccc2)c(N)c1N=C1NC(=O)/C(=C/c2ccc(Br)cc2)S1`, the growth was 73.5%.
Turning to `COc1ccc(Cn2cc3c(c2-c2ccccc2)CCc2cnoc2-3)cc1`, the growth is 39.8%.
Take `Nn1c(=O)c(=O)[nH]c2c(cnn2-c2ccccc2)c1=O`: the growth was 103%.
For the compound `CC1(C)[C@@H](O[C@@H]2OC[C@@H](O[C@@H]3O[C@H](CO)[C@@H](O)[C@H](O)[C@H]3O[C@@H]3OC[C@@H](O)[C@H](O)[C@H]3O)[C@H](O)[C@H]2O[C@@H]2O[C@H](CO)[C@@H](O)[C@H](O)[C@H]2O)CC[C@]2(C)[C@H]3CC[C@]45OC[C@@]6(CC[C@](C)(C=O)C[C@H]64)[C@H](O)C[C@@]5(C)[C@]3(C)CC[C@@H]12`, the growth was -68.4% (active).
The figure for `N#Cc1c(-c2ccccc2)nc(SCC(O)CN2CCOCC2)nc1N1CCOCC1` (stereo not given) is 65.8%; for `Nc1[nH]n2cc(-c3ccc(F)cc3)nc2c1N=Nc1ccc(S(N)(=O)=O)cc1` it is 86.4%; for `O=C(Cc1cccc(OC(F)(F)F)c1)Nc1ccc(CCCCc2nnc(NC(=O)Cc3ccccn3)s2)nn1` it is 84.9%.
As for `COc1ccc(C(=O)c2cc3c(N)c(C(=O)Nc4ccccc4)sc3nc2C)cc1`, the growth is 25.2%.
For `O=C(CCCCCNC(=O)c1cc(=O)c(O)co1)Nc1ccccc1`, the growth was 101%.
Consider `CCN1CCN(c2cc(C)nc(N(CCNc3ccnc4cc(Cl)ccc34)Cc3ccc4c(c3)OCO4)n2)CC1`, for which the growth is 29.7%.
Regarding `COc1cc(Cl)c(C)cc1NC(=O)c1cc2ccccc2cc1O`, the growth was 23.1%.
As to `O=C1c2ccccc2C(=O)c2c1c(C(=O)NCc1ccccc1)c1ccccn21`, the growth is 93.9%.
Turning to `Fc1cccc(-c2ccc3c(c2)C2(CCNCC2)CN3)c1`, the growth was 112%.
Consider `Cc1cccc2c1C[C@@]1(C2=O)C(c2ccc(C(C)(C)C)cc2)=NOS1=O` (stereo not given in full), for which the growth was 93.5%.
As to `N#CC1=C(N)Oc2ccc3ccccc3c2C1c1ccc([N+](=O)[O-])cc1` (stereo not given), the growth was 86.8%.
For the compound `CCCCNC(=O)c1cc([N+](=O)[O-])cc(C2CCCCC2)c1O`, the growth was 40.3%.
With `CC1CCN(C(=O)CCCl)c2ccccc21` (stereo not given), the growth is 96.7%.
Then `COc1ccc(/C=C/C(=O)c2cc(OC)c(OC)c(OC)c2)cc1OCC(=O)Nc1nc2ccc(OC(F)(F)F)cc2s1`, with 12.9%.
For the compound `CCN1C(=O)N(CC)C2C1NN=c1s/c(=C3\C(=O)N(CCC(C)C)c4ccccc43)c(=O)n12` (stereo not given), the growth was 23.3%.
As to `COc1ccc(C#Cc2ccc(=O)oc2-c2cc(OC)c(OC)c(OC)c2)cc1O`, the growth was 54.6%.
Regarding `C=C1C(=O)O[C@H]2[C@H]1CC/C(CNC(=O)c1c[nH]c3ccc(F)cc13)=C\CC[C@@]1(C)O[C@@H]21`, the growth is 61.3%.
With `O=C(CSc1nc(-c2ccccc2)cc(=O)[nH]1)Nc1nc(-c2ccccc2)cs1`, the growth is 105%.
As for `CN1CCN(Cc2ccc(NC(=O)c3cncc(C#Cc4cnc5ccc(Cl)nn45)c3)cc2C(F)(F)F)CC1`, the growth is 6.75% (active).
`O=C(NNc1cnccn1)c1nc2cc(F)ccc2n2cccc12`: the growth was 26.2%.
